# Tau fluor counter – counter-screen for tau fibril formation inhibitors | AID 1463 | tau K18 P301L Alexa594 fluorescence, heparin fibrillization | Potency, µM (doses to about 57.7 µM), inactives show top-dose activity change, negative = decrease | 0.93% of 280,000 active; note: potency is the fitted concentration of half-maximal effect; nearly all actives have a fitted effect of over 55% in size
#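 Human K18 P301L tau (15 uM unlabeled plus 0.24 uM Alexa 594-labeled, final) in 100 mM sodium acetate pH 7 was mixed with compound and 20 uM heparin and incubated 6 hr at 37 C.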
# Tau ThT inhib – tau fibrillization inhibition (ThT binding). P10636. recombinant tau K18 P301L (four-repeat tau fragment), heparin-induced fibrillization, ThT fluorescence. Potency, µM (titrated, usually from 57.4 µM), for inactives: at the top dose activity, negative = inhibition, usual class: inhibitors. 2.1% of 270,000 active; note: potency is the fitted concentration of half-maximal effect; nearly all actives have a fitted effect of over 55% in size
# Target sequence (P10636 561-689 P618L limits assumed): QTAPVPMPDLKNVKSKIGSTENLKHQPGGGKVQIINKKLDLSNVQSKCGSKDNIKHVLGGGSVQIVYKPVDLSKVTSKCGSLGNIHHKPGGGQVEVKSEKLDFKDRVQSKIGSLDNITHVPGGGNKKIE
#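 Heparin-induced fibrillization of the P301L-mutant K18 repeat-domain fragment of human tau was followed by ThT binding in quantitative high-throughput format.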
# FBPA coupling cs – inhibits coupling enzyme system, counter-screen for aldolase hits; coupling enzyme system counterscreen, AmpLite Red fluorescence; 0.67% of 290,000 active; AID 2472; activity change, negative = inhibition, % at 58.2 µM, hits read low; in the data active = activity change below about -30%
#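 Coupling enzymes only (glyceraldehyde-3-phosphate) + compound, at 57.5 uM final, 10 min RT; add substrate/coupling/AmpLite Red mix, 20 min RT; fluorescence ex 525/em 598 nm. Actives flag coupling-system interference.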
# G9a block – inhibitors of human histone lysine methyltransferase G9a. Q96KQ7. G9a H3K9 monomethylation, AlphaScreen, 2 h. Potency, µM (titrated, usually from 102 µM), for the others: top-dose activity, negative = inhibition, hits mostly inhibitors. 8.8% of 350,000 active; note: potency is the fitted concentration of half-maximal effect; nearly all actives have a fitted effect of over 75% in size
# Target sequence (Q96KQ7 913-1193 limits assumed): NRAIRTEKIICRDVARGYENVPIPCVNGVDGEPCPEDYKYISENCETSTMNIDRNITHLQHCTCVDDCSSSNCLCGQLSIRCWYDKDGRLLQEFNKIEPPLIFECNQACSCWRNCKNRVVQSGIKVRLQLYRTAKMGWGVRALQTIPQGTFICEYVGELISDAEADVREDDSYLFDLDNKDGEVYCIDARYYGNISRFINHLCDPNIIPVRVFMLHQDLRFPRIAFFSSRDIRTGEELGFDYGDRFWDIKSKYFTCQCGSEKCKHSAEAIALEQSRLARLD
#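 Signal arises when biotinylated H3K9 peptide, once monomethylated, bridges streptavidin donor and antibody-captured acceptor beads. Enzyme at 20 nM was preincubated 15 min with test compounds; peptide 500 nM and SAM 20 uM then reacted for 2 h.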
# Tau fibril FP – tau fibrillization inhibition (FP); Potency, µM (highest dose often 57.7 µM), inactives show top-dose activity, negative = inhibition, most hits filed as inhibitors; AID 1468; 0.39% of 280,000 active; P10636; K18 P301L tau heparin fibrillization, Alexa594 FP, 6 h; note: potency is the fitted concentration of half-maximal effect; nearly all actives have a fitted effect of over 55% in size
#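 Human tau K18 […] P301L fragment, 15 uM unlabeled plus 0.24 uM Alexa 594-labeled tau (final), with compound and 20 uM heparin in 100 mM sodium acetate pH 7; 6 hr at 37 C, then Alexa 594 FP read.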
# Sfp PPTase inh – blocks B. subtilis Sfp PPTase activity; Biochemical Sfp PPTase activity, qHTS; Potency, µM, without a hit: largest response in the series, negative = inhibition, actives largely listed as inhibitors; 3.5% of 310,000 active; AID 1490;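 note: the enzyme is Sfp with the accession as filed and its product quenches rhodamine fluorescence; potency is the fitted concentration of half-maximal effect; 0% = enzyme reaction without inhibitor and -100% = no enzyme wells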
#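 With Hepes-Na pH 7.6 buffer containing 10 mM MgCl2, Sfp (15 nM) modified BHQ-2-YbbR (12.5 uM) using rhodamine-CoA (5 uM). Two reads 30 minutes apart at 525/598 nm yielded each well's rate.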
# Starred values were filed as active, the others as inactive; ? = inconclusive; nt = not tested or not shown; [ ] = another dose, or the depositor's remark. Only some compounds are listed: those with a hit (about 11% of all), similar ones and a draw of the others. Unless noted, calls come from the whole dose curve; as a rule, active = well fitted curve in the direction sought with a large enough effect; inconclusive = small, poorly fitted or top-dose-only effect, or another doubt; inactive = no such curve, though single readings can be large; an effect the other way counts as inactive or inconclusive. Unless noted, % is set by controls: 0 for no effect and ±100 for the full control effect.
SMILES,Tau fluor counter,Tau ThT inhib,FBPA coupling cs,G9a block,Tau fibril FP,Sfp PPTase inh
CCCCn1c(CN2CCN(c3cccc(Cl)c3)CC2)nc2c1c(=O)n(C)c(=O)n2C,-8%,-8%,0,-35%[59 µM],4%,-24%
CCOC(=O)/C(=C/c1ccc(OC(=O)c2ccccc2)cc1)C(C)=O,4%,?,2,45µM*,7%,?
O=C(Nc1nonc1-c1ccc(Br)cc1)c1ccco1,-4%,3%,nt,-26%[59 µM],?,nt
Cc1ccc(S(=O)(=O)c2c(N)n(CCCN(C)C)c3nc4ccccc4nc23)cc1,-19%,3%,3,-9%[12.7 µM],-8%,4%
COC(=O)c1ccc(-n2nnnc2SCC(=O)Nc2ccccc2F)cc1,nt,nt,-1,nt,nt,5%
CCCCNC(=O)CC1Nc2cc(C)c(C)cc2NC1=O (centres undefined),-3%,?,nt,-37%[59 µM],-2%,nt
CCCS(=O)(=O)c1c(S(=O)(=O)CCC)c2c(N)cccn2c1C(=O)OC,-8%,-10%,-12,nt,-7%,28µM*
CC1CCN(CCCOc2ccc(Cl)cc2Br)CC1,1%,-3%,2,20µM*,5%,6%
COc1ccccc1OCCCCn1c(-c2ccc(Cl)cc2)nc2ccccc2c1=O,-9%,1%,nt,-20%[59 µM],-6%,nt
O=C(NCCCN1CCCCC1)c1cc(Sc2ccc(Cl)cc2)nc2ccccc12,-10%,7%,nt,-5%[59 µM],-5%,nt
CC[C@@]1(O)C[C@H](O[C@H]2C[C@@H](N(C)C)[C@@H](O[C@H]3C[C@@H](O)[C@@H](O[C@H]4CCC(=O)[C@@H](C)O4)[C@@H](C)O3)[C@@H](C)O2)c2c(cc3c(c2O)C(=O)c2c(O)cccc2C3=O)[C@H]1C(=O)OC,nt,nt,nt,?,nt,-23%
CCOC(=O)C1CCN(Cc2ccccc2C(F)(F)F)CC1,4%,-2%,2,16µM*,-7%,-20%
O=C(/C=C/c1ccc(Cl)cc1)c1cccnc1,2%,?,2,45µM*,16%,?
Cc1cccc(-c2noc(CN(C)C(=O)c3ccc4c(c3)OCO4)n2)c1,nt,nt,2,27%,nt,-17%
Cc1cn2c(=O)c3ccccc3nc2n2c(=O)c3ccccc3nc12,0%,-1%,1,nt,5%,-3%
Cc1onc(-c2ccccc2)c1C(=O)N1CCN(C/C=C/c2ccccc2)CC1,-11%,-8%,5,?,-4%,-17%
COc1cccc(OCCSc2nc3ccccc3n2CC(=O)N2CCCCC2)c1,-8%,-12%,nt,?,-1%,nt
CCc1cccc(N2C(=O)CSC23C(=O)Nc2ccccc23)c1 (centres undefined),-2%,1%,nt,-20%[59 µM],2%,nt
O=C(Nc1ccncc1)c1cc2ccccc2cc1O,nt,nt,nt,21%[2.33 µM],nt,nt
NS(=O)(=O)c1ccc(Sc2nc3ccccc3s2)c([N+](=O)[O-])c1,?,nt,0,45µM*,4%,-16%
CC(c1ccco1)N(C(=O)c1ccccc1NS(=O)(=O)c1cc([N+](=O)[O-])ccc1Cl)c1ccccn1 (centres undefined),-10%,-9%,4,4µM*,-1%,?
COc1ccc(CNC(=O)CSC(=S)N2CCCC2)cc1,nt,nt,nt,3%,nt,nt
Cc1ccc(C)c(NC(=O)CSc2nnc(-c3cc4occc4n3C)n2-c2ccccc2C)c1,-12%,-1%,nt,?,5%,nt
S=c1[nH]c(-c2ccccc2)cn1/N=C/c1ccccc1Br,-22%,?,-5,2.5µM*,16%,-2%
O=C(O)c1ccc(Cn2cnc3cccnc32)cc1,-9%,-7%,-3,40µM*,-5%,-15%
SMILES,Tau fluor counter,Tau ThT inhib,FBPA coupling cs,G9a block,Tau fibril FP,Sfp PPTase inh
O=C1CCCC(O)=C1N=Nc1ccc(C(=O)O)cc1,-25%,?,0,8.9µM*,-9%,-4%
CC1(C)CC(=O)C2=C(C1)Nc1ccccc1N=C2,-25%,?,-27,8.9µM*,-13%,40µM*
COc1cc(NC(=O)c2cc(Cl)c(OC)c(Cl)c2)ccc1NC(=O)c1cc2ccccc2o1,-8%,-5%,nt,0%[59 µM],-7%,nt
CN(C)S(=O)(=O)c1ccc(Cl)c(NC(=O)CN2CCc3ccccc3C2)c1,-12%,-9%,0,45µM*,-3%,1%
CCOC(=O)c1ccc(-n2c(CCC(=O)O)ccc2-c2cccs2)cc1,-16%,?,15,22µM*,-9%,25µM*
CCOC(=O)c1ccc(NC(=S)N(CCN2CCCCCC2)Cc2ccco2)cc1,-13%,-8%,-4,32µM*,-1%,-24%
O=c1cc(C23CC4CC(CC(C4)C2)C3)[nH][nH]1,-3%,?,-21,-8%[59 µM],-5%,-14%
COc1cccc(C2NC(=O)NC(C)=C2C(=O)Nc2ccc(C)cc2)c1OC (centres undefined),-2%,-5%,3,-1%[59 µM],-1%,-3%
Cc1c(C(=O)NN)sc(-c2ccccc2)c1C#N,-7%,-8%,4,-5%,3%,12%
O=C1NC(c2ccccc2)=N/C1=C/c1ccco1,-2%,6%,-15,22µM*,-5%,?
COc1cc2c(cc1OC)C1=C(C#N)CN(C3CCCCC3)CN1CC2,-11%,?,-2,45µM*,-4%,-13%
Cc1nc(NC(=O)c2ccccc2)sc1-c1csc(N)n1,?,13µM*,-7,8.9µM*,-3%,-17%
Nc1c(O)cccc1C(=O)C[C@@H](N)C(=O)O,nt,nt,0,?,nt,-24%
C=CCOc1c(Br)cc(CNc2ccc(NC(=O)C(C)C)c(OC)c2)cc1OC,-25%,?,-45*,40%[0.501 µM],5%,-17%
CCOc1ccc(N=Nc2ccc(N)cc2N)cc1,nt,nt,nt,?,nt,-10%
NS(=O)(=O)c1ccc(N/N=C/c2ccc(O)c(O)c2O)c([N+](=O)[O-])c1,2µM*[quencher],2µM*,-46*,nt,5µM*,4µM*

# Assay outcomes (PubChem)
